PubChem BioAssay AID1159506 (National Center for Advancing Translational Sciences (NCATS), 2015)
Over roughly 59,000 sequences, the read-out has its median near -0.00055; the lowest 2% begin near -2. The sample as a whole holds a higher share of the lowest values than the screen did.

Experiment: Identification of proteins required for the processing of the EWS-FLI1 nascent transcript;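 further: robust z of luciferase light less the median z of siRNAs with the same seed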
Details: TC32 Ewing sarcoma NR0B1-luc vs CMV-luc (EWS-FLI1 target promoter against control promoter), 48 h; screened at 20 nM (by protocol)
Protocol: Ewing sarcoma (ES) cells depend on the EWS-FLI1 fusion transcription factor for cell survival. Using an assay of EWS-FLI1 activity and genome-wide siRNA screening we have identified proteins required for the processing of the EWS-FLI1 nascent transcript. Parallel genome-wide siRNA-mediated RNAi screens were conducted in Ewing sarcoma TC32 cell lines expressing a luciferase (luc) reporter protein driven by either the promoter of the EWS-FLI1 target gene NR0B1 (TC32-NR0B1-luc) or the CMV promoter (TC32-CMV-luc). Luciferase activity was assessed 48 hours post siRNA-transfection.
Twenty microl of serum-free media containing Lipofectamine RNAiMax (0.05 microl) was added to wells containing siRNA (0.8 pmol). Lipid and siRNA were allowed to complex for 45 min at ambient temperature before addition of 600 cells in RPMI-1640, 20% FBS to yield final transfection mixtures containing 20 nM siRNA in RPMI-1640, 10% FBS. Luciferase expression was measured using OneGlo (Promega, Madison, WI). The genome-wide screening campaign was conducted using Ambion's human genome library version 4.1 (Ambion, Austin TX). This library targets approximately 21000 human genes, three siRNAs per gene. Each siRNA is arrayed in an individual well of a 384-well plate. Parallel transfections were conducted in TC32-NR0B1-luc and TC32-CMV-luc cell lines and luciferase expression (OneGlo, Promega) was assayed 48 h later on a PerkinElmer Envision 2104 Multilabel plate reader (PerkinElmer, Waltham, MA). Qiagen's AllStars Negative control was incorporated on all screening plates for normalization (16 wells per plate). Qiagen, Germantown, MDsiGL4 was incorporated as a positive transfection control (16 wells per plate) on all plates. […] The raw luciferase data for the NR0B1- and CMV-luc screens were normalized and z-score-MAD transformed using standard methods (Chung et al., 2008). The miRNA-like seed sequence of every siRNA was determined and the median z-score for all siRNA sequences with the same seed sequence was calculated. This z-score was subtracted from the z-score associated with each siRNA with that seed sequence to generate a seed-adjusted z-score value (Z) that was used when the results for the three siRNAs corresponding to each gene were compared (Marine et al., 2012)

Sequence | seed-corrected z-score
AAAAGAUGCCCAUUCAUUG against DCDC2C | 1.89
UGUCUGAUUCAUUAUGAGC against CCDC74A | -0.71
UGGUCUUCACAUUAGAUGC against NUTM1 | -2.03
UGAUAUAUAAGGCCCGGAC against RPL10A | -3.19
UUAGAGAAUAUGCCCAUGA against FGD3 | -1.11
UUCGUGAACAGACAGAACU against OAS2 | -0.385
UAUUUGUAGCCCAAGAAGG against YIF1B | 0.101
AGAGAAUAAAGAGCUGGAC against TMEM79 | 0.267
UUAUCUAUAACAGAGUAUG against DCBLD2 | 0.479
UUCAGUACCAGGCUGGGUG against COMT | 0.499
UAUAAGUCUGGGAUAUCUG against CATSPERD | -0.549
UUCCGGUUCCUCAUCUUCU against NUCKS1 | -0.00682
ACUAGGAUCACGACUUUCC against SLC30A9 | -0.286
UCAUUGGAUUCCAAAAUCC against ADAM18 | 0.186
AUAGCUGUGAGACAUCAGG against PRCD | -2.08
AUACUGUUCACCGAGAAGG against TSPEAR | -3.82
UAUAGUAAAGCCCAGACGG against CNTNAP3 | -2.74
UCAGCGAACAUGUCCAGGG against CD2BP2 | 0.587
UCCCAAUUCAGAUCUAUGG against FBXO42 | 0.112

Sequence | seed-corrected z-score
AGCUUGAGAAUUUACUUGG against HIST1H2BL | -2.21
UGGAGAGUAUGGGUAGUCG against CDC34 | -1.87
UUCUGAUUCCCAAACAGUG against COMMD8 | -1.88
UCCAGGUCAAGGGUAACGG against KIF7 | -0.853
UUUUUGGGUUGUGCGAUGG against CLDN8 | -0.531
UCAUUGUCCGAUGCCUUGG against SLCO1B3 | -0.953
UCUUGGUACUGGAUGCAGC against LOC645166 | 1.33
AAGGAUACCAUCAUGUAGC against FZD3 | 0.547
AAAUAGGCAAGGAAUCUUG against LARP1BP1 | -1.48
ACUGCUUUGACAUCUGGGC against SNF8 | -0.699
UAGUAUCAAAUAUCCAGAC against TMEM60 | 0.0266
UGAAAUUCCCGUAGAGUUC against CA11 | -0.176
UGUAGGUGUAGGCUGUUCG against RFX2 | -4.23
UUUCCUCUAGGAAGCAUCU against TRIM17 | 0.172
AACCUGUAUGCAUCAACUG against BMS1P11 | 2.32
ACAGGUGCAAACAAAGAGC against TMEM167B | -2.18
UUCUUUAGACUGUCCAGCG against KLHL6 | -2.04
UGACGGAUCAGUCUUAGCC against ATP5O | -0.31
